Experiments:
Assay in all cases: PBM binding z-score (relative to random genomic background probes); higher = stronger binding; sequences stand for … in GC…GCGATTGACAGCGTAGAATGAAGG
[1] = tested on: RARb homodimer (NR concentration 270 nM)
How it was run: (§1)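 Custom Agilent 4×180K protein-binding microarrays carried double-stranded probes, each with a 34-nt variable region. These regions held direct-repeat seeds, single-nucleotide variants, half-site ablations and random human genomic background sequences. Ligand-free nuclear receptor dimers were incubated on the arrays for 1 h, antibodies against each partner (one per run) detected binding, and scanned fluorescence was regression-normalized. Binding z-scores take the random background probes as reference.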

[2] = tested on: RARg:RXRa (NR concentration 270 nM, RXRa partner concentration 90 nM)
How it was run: as §1

[3] = tested on: RARg homodimer (NR concentration 270 nM)
How it was run: as §1

[4] = tested on: RXRa DBDmut IVT, anti-RXR (DBD mutation: RXRa K156A/R161A, NR concentration 90 nM)
How it was run: as §1

[5] = tested on: RXRa homodimer (NR concentration 180 nM)
How it was run: as §1

[6] = tested on: THRa:RXRa (NR concentration 90 nM, RXRa partner concentration 90 nM)
How it was run: as §1

[7] = tested on: THRa homodimer (NR concentration 90 nM)
How it was run: as §1

[8] = tested on: VDR homodimer (NR concentration 270 nM)
How it was run: as §1

| Sequence | PBM binding z-score [1] | PBM binding z-score [2] | PBM binding z-score [3] | PBM binding z-score [4] | PBM binding z-score [5] | PBM binding z-score [6] | PBM binding z-score [7] | PBM binding z-score [8] |
| --- | --- | --- | --- | --- | --- | --- | --- | --- |
| CCTATCAGGCCAATCTGGGTCACTCAAGGCTTGA | 2.48 | 1.44 | 1.71 | 0.421 | 1.14 | 4.02 | 1.16 | -0.0119 |
| CCTTACGGGTCAAGGTTATTGCACGGGTGGTACG | 3.5 | 4.83 | 4.5 | 0.197 | 5.06 | 3.04 | 0.977 | 1.95 |
| CCTAGTTGGTTAAGGTCACACACGCTATAGGTAC | 4.5 | 4.48 | 4.33 | 2.36 | 4.63 | 4.64 | 6.15 | 4.12 |
| GATACAGGGTCAAGGACAGAGTACGCGTATTGAT | 3.58 | 5.67 | 5.78 | 2.36 | 6.51 | 3.85 | 2.14 | 2.72 |
| ACTAGTTGGTCAGCTGAGGTCACAGACAATTCGG | 4.19 | 4.16 | 3.84 | 1.15 | 4.37 | 4.99 | 5.44 | 2.9 |
| GGAACGAGGGCAGTCGAGTTGATAGCATGGCGAT | 0.327 | 0.643 | 1.18 | 1.1 | 0.35 | 1.52 | -0.895 | 1.02 |
| GAACCAAGGTGAATAGGTCGTTGATGAGTAGGCG | 1.78 | 2.53 | 1.25 | -0.268 | 2 | 1.77 | 0.124 | -0.00141 |
| CCTTACGGGTCAATCCAGGTTATAGCATCGGAGT | 3 | 4.49 | 4.17 | 1.75 | 4.31 | 4.93 | 0.547 | 1.32 |
| CCTACTGGGCCATCAGGTCATTAATATCAACGTT | 2.55 | 1.64 | 1.8 | 0.551 | 0.85 | 2.99 | 2.9 | 1.56 |
| ATCTCTAGGTAACCGAGTTCAGTGAATGCCGAAC | 1.31 | 0.6 | 0.669 | 1.39 | 0.704 | 1.72 | 0.663 | 4.05 |
| TAGCCTAGGTCATGGGACAGTATACCACGCGAAC | 3.25 | 4.44 | 4.59 | 0.981 | 3.62 | 3.35 | 1.62 | 0.784 |
| TAGCCTATGTCATGGGCCAGTATACCACGCGAAC | 0.149 | 0.192 | 0.474 | -0.981 | 0.178 | -0.349 | -0.74 | -0.627 |
| TGAAAGAGGTTAAAGATCAGGGAACGTGGCGTCG | 1.1 | 2.9 | 1.68 | 0.56 | 4.19 | 1.63 | -0.693 | 0.28 |
| CCTTACGGGTCACTCCAGCTTATAGCATCGGAGT | 2.64 | 4.1 | 4.22 | 1.69 | 3.9 | 2.22 | -0.158 | 0.747 |
| TCTGGTAGGTCAGTTGGTCAGCTAACGAGCTGCC | 2.92 | 3.09 | 3.99 | 0.902 | 1.37 | 0.644 | 0.0551 | 0.292 |
| ACAGACAGGTGAGTGAAGATAACTCAGCTGGACG | -0.405 | 0.185 | 0.475 | -0.658 | 0.111 | -0.344 | -0.684 | -0.624 |
| GTACCAAGGTGAATAGGTCGTCGATGAGTAGGCG | 2.07 | 2.91 | 1.67 | -0.36 | 2.1 | 2.11 | 0.363 | -0.13 |
| GATACAGGGTCAGCTAGAGGCCAGGGTATGGAAA | 3.59 | 6.74 | 4.95 | 0.978 | 4.38 | 3.08 | 0.844 | 1.01 |
| GATACAGGGTCAGCTAGAGGCCAGCGTATGGAAA | 3.69 | 6.91 | 5.12 | 0.996 | 4.79 | 3.11 | 0.434 | 0.825 |
| CCGACTGGCGCAGAAAGGTTACCATACCATCCGG | 1.78 | 0.821 | 0.575 | -0.469 | 1.66 | 1.05 | -0.286 | -0.331 |
| CCTACTGGGCCAAGGTCATTGGTCAGTCAAAGCA | 3.51 | 3.85 | 3.86 | 0.988 | 3.73 | 3.48 | 2.62 | 3.41 |
| CTCGAAAGGTCGTGCTCAGGTGGGTATACCAAAC | 2.65 | 4.38 | 3.96 | 1.68 | 4.59 | 2.57 | 0.504 | 1.08 |
| ATCGAAAGGTCGACAAGGTGAGTATACACCGTTT | 3.01 | 4.25 | 3.99 | 0.788 | 4.36 | 3.65 | 0.513 | 0.835 |
| TCTCGGAGGACACGAAAGGTCACAGCTCGACATC | 4.92 | 6.11 | 6.17 | 1.44 | 6.3 | 4.29 | 2.38 | 2.48 |
| TCTAGCAGGCCAGACGGTCACTCAAGAGGTACGG | 1.12 | 0.224 | 0.8 | -0.226 | 0.291 | -0.447 | -0.799 | -1.01 |
| TCTCGGAGGACACGACGGTCAGAGCTTTCCAGAG | 1.53 | 0.617 | 1.65 | 0.193 | 0.0986 | 1.33 | 0.161 | -0.222 |
| ACTATTAGTTGAGACGAGGGGAACCGATAGGTTG | -0.242 | 0.21 | 0.42 | 0.612 | 0.177 | 1.13 | -0.473 | 0.00117 |
| GCTAGCAGGCCATTTGGGTCACTCAGTGACGGGC | 1.63 | 0.822 | 1.04 | 0.0208 | 0.754 | 1.9 | 0.383 | 0.166 |

From the supplement of paper PMC6555819
